Screens from PubChem BioAssay.
Rows were chosen to be rich in hits. Some 10% of all compounds tested hit in one or more screens of this group.
HEK293 tox = Cytotoxic Profiling in HEK 293 Cell Line of Diverse Libraries Using Quantitative High-Throughput Screening; HEK 293 viability, ATP luminescence (CellTiter-Glo), 48-72 h; Potency, µM (series often up to 115 µM), for the others: at the highest dose activity change, negative = cytotoxicity, actives largely listed as inhibitors; 94,000 compounds, 6.6% hits; AID 1345083, 2018; note: % is set by controls: 0 for no effect and ±100 for the full control effect; nearly all actives have a fitted effect of over 60% in size
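Viability of HEK 293 cells, plated at 250 cells/well, was judged by cellular ATP after compound treatment for 48 or 72 hr. Luminescence was imaged 10 min after CellTiter-Glo addition at room temperature.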
Luciferase inh = Firefly luciferase inhibition profiling of diverse chemical library using quantitative high-throughput screening. Luciferin 4-monooxygenase (Photinus pyralis), P08659. purified P. pyralis luciferase, luminescence, biochemical. Potency, µM (doses to about 115 µM), usual class: inhibitors. 76,000 compounds, 2.5% hits; note: % is set by controls: 0 for no effect and ±100 for the full control effect; nearly all actives have a fitted effect of over 65% in size
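Cell-free enzyme assay, 10nM P. pyralis luciferase, luciferin and ATP each at 10uM. Inhibition profiled over a 6-point titration, read as luminescence.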
hNpr1 antagonist = Natriuretic polypeptide receptor (hNpr1) antagonism - Primary qHTS. Atrial natriuretic peptide receptor 1 (Homo sapiens), P16066. HEK293 hNpr1 GloSensor cGMP, ANP-stimulated luminescence. Potency, µM (doses to about 46.3 µM), for inactives: top-dose activity change, negative = inhibition, hits mostly inhibitors. 76,000 compounds, 1.6% hits. AID 1347048, 2019; calls by dose curve; note: % is set by controls: 0 for no effect and ±100 for the full control effect; nearly all actives have a fitted effect of over 60% in size
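Compound pre-incubated 30 min at room temperature on GloSensor-loaded HEK293 cells stably carrying hNpr1 and the pGS-40F cGMP biosensor. Stimulation uses hNppA at 0.1 nM final; luminescence is taken at baseline and 20 min post-agonist.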
GPT2 inh = Primary qHTS assay for inhibitors of Glutamate pyruvate transaminase 2 (GPT2); Alanine aminotransferase 2 (Homo sapiens), Q8TD30; Recombinant GPT2, coupled pyruvate oxidase/HRP Amplex Red fluorescence; Potency, µM (doses to about 57.7 µM), without a hit: at the top dose activity change, negative = inhibition, usual class: inhibitors; 100,000 compounds, 0.25% hits; note: % is set by controls: 0 for no effect and ±100 for the full control effect; nearly all actives have a fitted effect of over 60% in size
Target sequence (Q8TD30 whole entry, looked up): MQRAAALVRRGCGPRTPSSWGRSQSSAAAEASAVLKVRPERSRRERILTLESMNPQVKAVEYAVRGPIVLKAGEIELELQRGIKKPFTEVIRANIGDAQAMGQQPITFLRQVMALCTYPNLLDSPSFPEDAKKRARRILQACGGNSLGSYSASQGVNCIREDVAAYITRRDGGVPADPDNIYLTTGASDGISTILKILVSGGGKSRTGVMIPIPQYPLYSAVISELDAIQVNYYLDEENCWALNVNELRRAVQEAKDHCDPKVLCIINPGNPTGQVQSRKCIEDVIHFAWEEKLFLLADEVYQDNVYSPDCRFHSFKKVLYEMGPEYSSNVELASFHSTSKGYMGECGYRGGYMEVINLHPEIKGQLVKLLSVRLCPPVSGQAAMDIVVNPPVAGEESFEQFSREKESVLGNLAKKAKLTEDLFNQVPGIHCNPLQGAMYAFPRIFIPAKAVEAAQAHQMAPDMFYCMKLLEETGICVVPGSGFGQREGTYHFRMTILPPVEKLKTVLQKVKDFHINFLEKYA
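GPT2 10ng/uL, a-KG 250uM, L-Ala 2mM, HEPES pH7.5 + 0.0001% Tween; 30 min RT. Then Amplex mix (PO/HRP/ThPP), 30 min RT dark, fluorescence. AOA 50uM used as positive control.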
3T3 cytotox = Cytotoxic Profiling in NIH 3T3 Cell Line of Diverse Libraries Using Quantitative High-Throughput Screening. NIH 3T3 viability, CellTiter-Glo ATP luminescence, 48-72 h. Potency, µM (top dose mostly 96.7 µM), for inactives: top-dose activity change, negative = cytotoxicity, most hits filed as inhibitors. 94,000 compounds, 4.3% hits. AID 1345082, 2018; note: % is set by controls: 0 for no effect and ±100 for the full control effect; nearly all actives have a fitted effect of over 55% in size
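Cells were seeded at 400 per well, treated with pin-transferred compound, and kept 48 or 72 hr at 37 °C before CellTiter-Glo addition and luminescence imaging of cellular ATP.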
NPR1 antag cnf = Natriuretic polypeptide receptor (hNpr1) antagonism - Confirmation; HEK293 hNpr1 cGMP GloSensor luminescence, ANP-stimulated; Potency, µM (highest dose often 57.6 µM), for the others: top-dose activity change, negative = inhibition, actives largely listed as inhibitors; 1,400 compounds, 76% hits; shares compounds with hNpr1 antagonist; AID 1347044, 2019; calls by dose curve; note: nearly all actives have a fitted effect of over 70% in size
NPR2 antag = Natriuretic polypeptide receptor (hNpr2) antagonism - Subtype selectivity assay | shares compounds with hNpr1 antagonist | HEK293 hNpr2 GloSensor cGMP luminescence, CNP-stimulated | Potency, µM (top dose mostly 57.6 µM), inactives show at the top dose activity change, negative = inhibition, hits mostly inhibitors | 1,400 compounds, 67% hits; calls by dose curve; note: nearly all actives have a fitted effect of over 70% in size
FLuc inh counter = Natriuretic polypeptide receptor (hNpr1) antagonism - Confirmation firefly luciferase (FLuc) inhibition counterscreen. shares compounds with hNpr1 antagonist. purified FLuc enzyme, luminescence, Km substrate. Potency, µM (doses to about 57.6 µM), without a hit: at the highest dose activity change, negative = inhibition, most hits filed as inhibitors. 1,400 compounds, 0.7% hits; note: 0% is about no effect
GloSensor cGMP = Natriuretic polypeptide receptor (hNpr1) antagonism - Counterscreen GloSensor control cell line; shares compounds with hNpr1 antagonist; HEK293 GloSensor cGMP, SNP-stimulated, luminescence; Potency, µM (series often up to 57.6 µM), for inactives: top-dose activity change, negative = inhibition, hits mostly inhibitors; 1,400 compounds, 69% hits; AID 1347051, 2019; calls by dose curve; note: % is set by controls: 0 for no effect and ±100 for the full control effect; nearly all actives have a fitted effect of over 70% in size
The depositor's hits bear a star; i = inactive; ? = inconclusive; . = no result shown; [ ] = remark or other dose. Unless noted, calls come from the whole dose curve; as a rule, active = well fitted curve in the direction sought with a large enough effect; inconclusive = small, poorly fitted or top-dose-only effect, or another doubt; inactive = no such curve, though single readings can be large; an effect the other way counts as inactive or inconclusive. Potency is the fitted concentration of half-maximal effect.

SMILES | HEK293 tox | Luciferase inh | hNpr1 antagonist | GPT2 inh | 3T3 cytotox | NPR1 antag cnf | NPR2 antag | FLuc inh counter | GloSensor cGMP
COc1cccc(C(=O)N2CCCC(c3nn(-c4ccccn4)c(=O)[nH]3)C2)c1 (configuration not stated) | 2% | . | . | i | -23% | . | . | . | .
O=C(Nc1cc(-c2ccccn2)nn1-c1ccccc1)C1CC1 | -5%[172 µM] | . | . | 2%[88.5 µM] | -9%[138 µM] | . | . | . | .
O=C(c1ccc(C(F)(F)F)cc1)N1CCn2c(nn(-c3ccncc3)c2=O)C1 | ? | i | ? | i | ? | 24µM* | ? | 4%[86.2 µM] | 22µM*
CCCCOc1ccc(C(=O)N2CCC[C@H]2c2nc(-c3ccc(OC)cc3)no2)cc1 | 25µM* | i | ? | i | ? | ? | -26% | -16% | ?
Cc1cc(CN2CCCC(CCNC(=O)C3(N)CC3)C2)oc1C (configuration not stated) | -9% | i | -4% | i | -19% | . | . | . | .
O=C(Nc1ccc(Oc2ccccc2)cc1)N[C@H]1CO[C@H]2[C@@H]1OC[C@@H]2n1nnnc1Oc1ccc(-n2ccnc2)cc1 | 40µM* | i | 11µM* | 1% | ? | 22µM* | 22µM* | -1% | 17µM*
COc1ccccc1CN1CCc2nc(C(=O)Nc3cccc(C(F)(F)F)c3)oc2CC1 | 32µM* | i | ? | ? | 28µM* | 22µM* | 24µM* | -8% | 24µM*
CS(=O)(=O)c1ccc(-c2cnc([C@@H]3COCCN3Cc3ccncc3)[nH]2)cc1 | 4%[172 µM] | i | -2%[70.6 µM] | i | -1%[174 µM] | . | . | . | .
CCN(CC)C(=O)c1cccc2c1CCN2C(=O)Nc1cccc(C)c1 | ? | i | -15% | i | ? | . | . | . | .
COc1ccc(C2Cn3nnc(C(=O)N4CCN(C(=O)c5ccc(F)cc5Cl)CC4)c3CO2)cc1 (configuration not stated) | ? | i | 11µM* | -6% | -26% | 22µM* | 22µM* | 0% | 19µM*
COc1ccccc1C(=O)N1CCCn2nc(C)c(-c3ccnn3C(C)C)c21 | -22%[172 µM] | i | -3%[70.6 µM] | i | ? | . | . | . | .
CCC(CC)C(=O)N1C[C@@H]2CCCN3CCC[C@@H]([C@H]23)[C@H]1CCCC(=O)N1CCOCC1 | -1% | i | 6% | i | 3% | . | . | . | .
Cc1nn2c(c1-c1ccccc1Oc1ccccc1)N(Cc1ccccc1O)CCC2 | 10µM* | i | 7.9µM* | -24%[88.5 µM] | 11µM* | 3.1µM* | 13µM* | -2%[86.2 µM] | 2.2µM*
O=C(c1cccc2[nH]ccc12)N1CCC2(CC1)N=C(c1ccc(Cl)cc1)NO2 | ? | i | 11µM* | 0% | ? | 19µM* | 22µM* | -16% | 17µM*
O=C(C1CC(=O)N(c2n[nH]c3ccccc23)C1)N1CCC(c2noc3cc(F)ccc23)CC1 (configuration not stated) | 13µM* | i | ? | i | 14µM* | 27µM* | ? | -3% | 27µM*
CC(=O)Nc1ccc(S(=O)(=O)N[C@H]2CO[C@H]3[C@@H]2OC[C@@H]3Nc2nccc(-c3cccc(F)c3)n2)cc1 | 16µM* | i | 11µM* | -7% | ? | 14µM* | 17µM* | 1% | 12µM*
COCCNc1cc(-c2cc(C(F)(F)F)ccn2)c2cc[nH]c2n1 | ? | i | 3% | i | ? | . | . | . | .
COc1cccc(CCC(=O)N2CCC(Cc3nc(-c4cccc(OC)c4)no3)CC2)c1 | ? | i | 16µM* | 4% | ? | 22µM* | 22µM* | 1% | 17µM*
CCc1ccc(C(=O)N2CCC(Cc3nc(C(C)C)no3)CC2)cc1 | ? | i | 16µM* | i | ? | 27µM* | ? | 2% | 24µM*
COc1ccccc1-c1nnc2ccc(C(=O)N3CCN(C)CC3)cn12 | -3% | . | . | -3% | 5% | . | . | . | .
COc1ccc(CN2CCc3nc(C(=O)NCCOc4ccccc4)oc3CC2)cn1 | ? | i | ? | -1%[88.5 µM] | ? | 44µM* | ? | -1%[86.2 µM] | ?
COCC(NC(=O)c1ccc2nc(C3CCCCC3)oc2c1)c1ccnn1C (configuration not stated) | ? | i | ? | -3% | -24% | -29% | ? | 5% | -9%
COc1cccc(-c2noc(CC3CCN(C(=O)c4ccc(C)cc4C)CC3)n2)c1 | 35µM* | i | 11µM* | i | ? | 11µM* | 11µM* | 0% | 9.7µM*
O=C1NCc2ccccc2CC12CCCN(CC1CC=CCC1)C2 (configuration not stated) | -3% | . | . | -6% | i | -21% | -14% | 1% | 6%
Cc1cnc(-c2ccccc2)n1C1CCN(C(=O)CC2CCCCC2)C1 (configuration not stated) | -10% | . | . | -5% | ? | . | . | . | .
CNC(=O)c1cc(C2CC2)nc2c1c(C1CCN(C(=O)NC3CCCC3)C1)nn2C (configuration not stated) | -4% | . | . | . | -1% | . | . | . | .
O=C(c1ccc(F)c(F)c1)N1CCC(n2cc(-c3nc(-c4ccccc4)no3)nn2)CC1 | ? | i | 11µM* | 3% | ? | 24µM* | 24µM* | -22% | 22µM*
O=C(NC1CCN(CCn2nc3n(c2=O)CCCC3)C1)c1ccncc1 (configuration not stated) | i | . | . | . | i | . | . | . | .
O=C(c1ccc(-n2ccnc2)cc1)N1CCC(c2[nH]ncc2-c2ccccc2)CC1 | -22% | i | 11µM* | 0% | ? | 22µM* | 22µM* | 16% | 5%
